From the antibiotic and cytotoxicity screens of Wong et al. (2023)
In all, about 39,000 compounds went through this assay and about 3,300 (8.5%) were called active. The sample as a whole holds a higher share of actives than the screen did.

test system: HepG2; assay: cytotoxicity call (relative viability < 0.9); details: 10 µM

**Q.** With `C[C@@H]1CN([C@H](C)CO)C(=O)c2cccc(NS(=O)(=O)c3ccc(Cl)cc3)c2O[C@H]1CN(C)Cc1ccc(Cl)c(Cl)c1` as the compound, how does the cytotoxicity call read?
**A.** inactive

**Q.** For `C[C@@H]1CN([C@@H](C)CO)C(=O)Cc2cc(NC(=O)C3CC3)ccc2O[C@@H]1CN(C)C(=O)Nc1ccccc1`, which cytotoxicity call is on record?
**A.** inactive

**Q.** How did the cytotoxicity call turn out when `COc1ccccc1S(=O)(=O)N[C@@H]1CC[C@@H](CCNC(=O)C2CC2)O[C@H]1CO` was run?
**A.** inactive

**Q.** `C[C@@H]1CCCCO[C@@H](CN(C)C(=O)c2ccccc2)[C@H](C)CN([C@@H](C)CO)C(=O)c2cc(NS(=O)(=O)c3ccc(Cl)cc3)ccc2O1` was tested. Which cytotoxicity call did it give?
**A.** inactive

**Q.** How did the cytotoxicity call turn out when `C[C@H](CO)N1C[C@H](C)[C@H](CN(C)C(=O)Nc2cccc3ccccc23)Oc2ccc(NC(=O)CCC(F)(F)F)cc2C1=O` was run?
**A.** inactive

**Q.** `Cc1ccc(S(=O)(=O)Nc2ccc3c(c2)CC(=O)N([C@@H](C)CO)C[C@H](C)[C@H](CN(C)Cc2ccc(Oc4ccccc4)cc2)O3)cc1` was tested. Which cytotoxicity call did it give?
**A.** inactive

**Q.** How did the cytotoxicity call turn out when `Cc1ccc(S(=O)(=O)Nc2cccc3c2O[C@@H](CN(C)C(=O)Nc2cccc4ccccc24)[C@H](C)CN([C@@H](C)CO)C3=O)cc1` was run?
**A.** inactive

**Q.** With `COc1ccc([Si](C)(C)[C@H]2[C@H](CCO)O[C@@]3(C(=O)N(Cc4ccc(N5C(=O)c6ccccc6Oc6ccccc65)cc4)c4ccccc43)[C@@H]2C)cc1` as the compound, how does the cytotoxicity call read?
**A.** active

**Q.** For `CN(C)C(=O)C[C@H]1CC[C@H]2[C@@H](COC[C@H](O)CN2S(=O)(=O)c2ccccc2)O1`, which cytotoxicity call is on record?
**A.** inactive

**Q.** For `O=C(C[C@@H]1CC[C@H]2[C@@H](COC[C@@H](O)CN2C(=O)c2ccc(F)cc2)O1)NCCCN1CCOCC1`, which cytotoxicity call is on record?
**A.** inactive

**Q.** For `C[C@@H]1CCCCO[C@@H](CN(C)C)[C@@H](C)CN([C@H](C)CO)C(=O)c2cc(NS(=O)(=O)c3cn(C)cn3)ccc2O1`, which cytotoxicity call is on record?
**A.** inactive

**Q.** For `C[C@H](CO)N1C[C@H](C)[C@H](CN(C)C(=O)Nc2cccc(Cl)c2Cl)OCc2ccccc2-c2ccccc2C1=O`, which cytotoxicity call is on record?
**A.** inactive

**Q.** Which cytotoxicity call does the source give for `C=CCN1C(=O)[C@@]2(O[C@@H](CCO)[C@H]([Si](C)(C)c3ccc(OC)cc3)[C@H]2C)c2cc(NC(=O)[C@H](C)O)ccc21` here?
**A.** inactive

**Q.** With `COC(=O)c1c(C#N)c(N)nc2c1CCC2` as the compound, how does the cytotoxicity call read?
**A.** inactive

**Q.** For `CC(C)NC(=O)Nc1cccc2c1O[C@H](CN(C)Cc1ccc(Oc3ccccc3)cc1)[C@@H](C)CN([C@@H](C)CO)C2=O`, which cytotoxicity call is on record?
**A.** active

**Q.** With `COc1ccc(NC(=O)N(C)C[C@H]2OCCCC[C@H](C)Oc3ccc(NC(=O)C4CCCCC4)cc3C(=O)N([C@@H](C)CO)C[C@@H]2C)cc1` as the compound, how does the cytotoxicity call read?
**A.** inactive

**Q.** How did the cytotoxicity call turn out when `CC(C)NC(=O)N(C)C[C@H]1Oc2ccc(NC(=O)Cc3ccccc3)cc2CC(=O)N([C@H](C)CO)C[C@@H]1C` was run?
**A.** inactive

**Q.** With `C[C@@H]1CN([C@H](C)CO)C(=O)c2ccccc2-c2ccccc2CO[C@H]1CN(C)C(=O)c1cc(Cl)cc(Cl)c1` as the compound, how does the cytotoxicity call read?
**A.** inactive

**Q.** `C[C@@H]1CN([C@@H](C)CO)C(=O)Cc2cc(NC(=O)C3CC3)ccc2O[C@H]1CN(C)C(=O)NC1CCCCC1` was tested. Which cytotoxicity call did it give?
**A.** inactive

**Q.** How did the cytotoxicity call turn out when `CO[C@H]1CN(C)C(=O)c2ccc(NS(=O)(=O)CC(F)(F)F)cc2OC[C@H](C)N(C(=O)c2ccc3c(c2)OCO3)C[C@H]1C` was run?
**A.** inactive

**Q.** With `C[C@H]1CN([C@@H](C)CO)C(=O)Cc2cc(NC(=O)Nc3ccc(C(F)(F)F)cc3)ccc2O[C@H]1CN(C)Cc1ccc(C(=O)Nc2ccccc2N)cc1` as the compound, how does the cytotoxicity call read?
**A.** active

**Q.** For `O=C(O)c1cn2cccc(O)c2n1`, which cytotoxicity call is on record?
**A.** inactive

**Q.** How did the cytotoxicity call turn out when `O=C(C[C@H]1CC[C@H]2[C@@H](COC[C@H](O)CN2S(=O)(=O)c2cccc(Cl)c2)O1)N1CCOCC1` was run?
**A.** inactive

**Q.** How did the cytotoxicity call turn out when `COc1ccc(S(=O)(=O)Nc2ccc3c(c2)C(=O)N([C@H](C)CO)C[C@H](C)[C@H](CN(C)C(=O)Nc2ccc4c(c2)OCO4)OCCCC[C@H](C)O3)cc1` was run?
**A.** inactive

**Q.** For `C[C@@H]1CCCCO[C@@H](CN(C)C(=O)CCC(F)(F)F)[C@H](C)CN([C@H](C)CO)C(=O)c2cc(NS(=O)(=O)c3cccs3)ccc2O1`, which cytotoxicity call is on record?
**A.** inactive

**Q.** Which cytotoxicity call does the source give for `C[C@@H]1CN([C@@H](C)CO)S(=O)(=O)c2ccc(-c3ccc(F)cc3)cc2O[C@H]1CN(C)C(=O)C1CCOCC1` here?
**A.** inactive

**Q.** How did the cytotoxicity call turn out when `C[C@H]1CN([C@@H](C)CO)C(=O)Cc2cc(NC(=O)CCCCCC(=O)Nc3ccccc3N)ccc2O[C@@H]1CN(C)Cc1ccc(Oc2ccccc2)cc1` was run?
**A.** inactive

**Q.** `NNC(=O)Cc1nc2ccccc2[nH]1` was tested. Which cytotoxicity call did it give?
**A.** inactive

**Q.** How did the cytotoxicity call turn out when `C[C@@H]1CN([C@@H](C)CO)C(=O)c2cc(NC(=O)Nc3ccc(C(F)(F)F)cc3)ccc2O[C@@H](C)CCCCO[C@H]1CN(C)C(=O)Nc1cccc2ccccc12` was run?
**A.** inactive

**Q.** How did the cytotoxicity call turn out when `O=C(O[C@@H]1O[C@@H]2COC(=O)c3cc(Oc4c(C(=O)O)cc(O)c(O)c4O)c(O)c(O)c3-c3c(cc(O)c(O)c3O)C(=O)O[C@H]2[C@H](OC(=O)c2cc(O)c(O)c(O)c2)[C@H]1OC(=O)c1cc(O)c(O)c(O)c1)c1cc(O)c(O)c(O)c1` was run?
**A.** inactive

**Q.** For `C[C@H]1CN([C@@H](C)CO)C(=O)c2cc(NS(=O)(=O)c3ccc(F)cc3)ccc2O[C@H]1CN(C)Cc1ccc(-c2ccccc2)cc1`, which cytotoxicity call is on record?
**A.** inactive

**Q.** For `C[C@H](CO)N1C[C@H](C)[C@H](CN(C)C(=O)NC2CCCCC2)OCCCC[C@H](C)Oc2ccc(NC(=O)Cc3ccccc3)cc2C1=O`, which cytotoxicity call is on record?
**A.** inactive

**Q.** Which cytotoxicity call does the source give for `Cc1ccc(S(=O)(=O)Nc2ccc3c(c2)C(=O)N([C@@H](C)CO)C[C@@H](C)[C@@H](CN(C)C(=O)Nc2ccc4c(c2)OCO4)OCCCC[C@@H](C)O3)cc1` here?
**A.** inactive

**Q.** How did the cytotoxicity call turn out when `Cc1cc(-c2ccc(NN=C3C=Cc4c(S(=O)(=O)O)cc(S(=O)(=O)O)c(N)c4C3=O)c(C)c2)ccc1NN=C1C=Cc2c(S(=O)(=O)O)cc(S(=O)(=O)O)c(N)c2C1=O` was run?
**A.** active

**Q.** With `COCCCCC(=NOCCN)c1ccc(C(F)(F)F)cc1.O=C(O)C=CC(=O)O` as the compound, how does the cytotoxicity call read?
**A.** active

**Q.** How did the cytotoxicity call turn out when `C[C@@H]1CN([C@H](C)CO)C(=O)Cc2cc(NC(=O)Nc3cccc4ccccc34)ccc2O[C@H]1CN(C)Cc1ccncc1` was run?
**A.** inactive

**Q.** `Cc1noc(C)c1NC(=O)Nc1ccc2c(c1)C(=O)N([C@@H](C)CO)C[C@H](C)[C@@H](CN(C)C(=O)C1CCCCC1)OCCCC[C@@H](C)O2` was tested. Which cytotoxicity call did it give?
**A.** inactive

**Q.** `C[C@@H]1CCCCO[C@H](CN(C)C(=O)Nc2ccc(C(F)(F)F)cc2)[C@@H](C)CN([C@H](C)CO)C(=O)c2cc(NC(=O)Nc3ccc(F)cc3)ccc2O1` was tested. Which cytotoxicity call did it give?
**A.** active

**Q.** Which cytotoxicity call does the source give for `Cc1noc(C)c1S(=O)(=O)Nc1ccc2c(c1)C(=O)N([C@H](C)CO)C[C@H](C)[C@H](CN(C)C(=O)Nc1ccccc1)O2` here?
**A.** inactive

**Q.** How did the cytotoxicity call turn out when `Cc1c(-c2c(-c3ccc(F)o3)sc3ncnc(O[C@H](Cc4ccccc4OCc4ccnn4CC(F)(F)F)C(=O)O)c23)ccc(OCCN2CCN(C)CC2)c1Cl` was run?
**A.** active

**Q.** With `CC(C)NC(=O)N(C)C[C@@H]1Oc2c(NS(=O)(=O)c3cccs3)cccc2C(=O)N([C@@H](C)CO)C[C@@H]1C` as the compound, how does the cytotoxicity call read?
**A.** inactive

**Q.** How did the cytotoxicity call turn out when `C[C@@H]1CCCCO[C@H](CN(C)Cc2ccc(Cl)c(Cl)c2)[C@H](C)CN([C@@H](C)CO)C(=O)c2cc(NS(=O)(=O)c3ccc(F)cc3)ccc2O1` was run?
**A.** active

**Q.** `Cc1noc(C)c1NC(=O)Nc1ccc2c(c1)CC(=O)N([C@H](C)CO)C[C@H](C)[C@@H](CN(C)C(=O)Nc1cccc3ccccc13)O2` was tested. Which cytotoxicity call did it give?
**A.** inactive

**Q.** For `C[C@@H]1CN([C@H](C)CO)C(=O)Cc2cc(NC(=O)Nc3ccccc3)ccc2O[C@@H]1CN(C)Cc1ccc(Cl)c(Cl)c1`, which cytotoxicity call is on record?
**A.** active

**Q.** For `Cc1ccc(S(=O)(=O)N(C)C[C@H]2Oc3ccc(NS(=O)(=O)c4c(C)noc4C)cc3CC(=O)N([C@@H](C)CO)C[C@@H]2C)cc1`, which cytotoxicity call is on record?
**A.** inactive

**Q.** With `C[C@@H]1CCCCO[C@H](CN(C)Cc2ccccc2)[C@@H](C)CN([C@@H](C)CO)C(=O)c2cc(NC(=O)c3ccncc3)ccc2O1` as the compound, how does the cytotoxicity call read?
**A.** inactive

**Q.** For `C[C@@H]1CN([C@@H](C)CO)C(=O)c2cc(NS(=O)(=O)c3ccccc3)ccc2O[C@@H]1CN(C)Cc1ccc(Oc2ccccc2)cc1`, which cytotoxicity call is on record?
**A.** active

**Q.** How did the cytotoxicity call turn out when `N=C(N)Nc1nc(=O)c2ccccc2s1` was run?
**A.** inactive

**Q.** How did the cytotoxicity call turn out when `C[C@@H]1CN([C@@H](C)CO)C(=O)c2cc(NC(=O)Cc3cn(C)c4ccccc34)ccc2O[C@H]1CN(C)S(=O)(=O)c1cn(C)cn1` was run?
**A.** inactive

**Q.** How did the cytotoxicity call turn out when `C[C@H]1CN([C@@H](C)CO)S(=O)(=O)c2ccc(-c3cncnc3)cc2O[C@H]1CN(C)C(=O)NC1CCCC1` was run?
**A.** inactive

**Q.** `c1ccc(Oc2ccncc2)cc1` was tested. Which cytotoxicity call did it give?
**A.** inactive

**Q.** For `COc1cccc(-c2cn(CC[C@H]3CC[C@@H](NC(=O)CN(C)C)[C@H](CO)O3)nn2)c1`, which cytotoxicity call is on record?
**A.** inactive

**Q.** How did the cytotoxicity call turn out when `C[C@@H]1CCCCO[C@@H](CN(C)C(=O)CCC(F)(F)F)[C@@H](C)CN([C@H](C)CO)C(=O)c2cc(NS(=O)(=O)c3cccs3)ccc2O1` was run?
**A.** inactive

**Q.** With `COc1ccc(CN(C)C[C@@H]2OCCCC[C@H](C)Oc3ccc(NS(=O)(=O)c4ccc(Cl)cc4)cc3C(=O)N([C@H](C)CO)C[C@@H]2C)cc1` as the compound, how does the cytotoxicity call read?
**A.** active

**Q.** `CC1Cc2ccccc2N1NC(=O)c1ccc(Cl)c(S(N)(=O)=O)c1` (configuration not stated) was tested. Which cytotoxicity call did it give?
**A.** inactive

**Q.** Which cytotoxicity call does the source give for `COc1ccc(NC(=O)Nc2cccc3c2O[C@@H](CN(C)C(=O)Nc2cccc4ccccc24)[C@H](C)CN([C@@H](C)CO)C3=O)cc1` here?
**A.** inactive

**Q.** With `CCC(c1ccc(O)cc1)C(CC)c1ccc(O)cc1` (configuration not stated) as the compound, how does the cytotoxicity call read?
**A.** inactive

**Q.** Which cytotoxicity call does the source give for `C[C@@H]1CN([C@@H](C)CO)C(=O)c2cc(NC(=O)Cc3ccccc3)ccc2O[C@@H](C)CCCCO[C@H]1CN(C)Cc1ccc(C(F)(F)F)cc1` here?
**A.** inactive

**Q.** How did the cytotoxicity call turn out when `Oc1c(Cl)cc(Cl)c2cccnc12` was run?
**A.** active

**Q.** For `C[C@H]1CCCCO[C@@H](CN(C)C(=O)Nc2ccc3c(c2)OCO3)[C@@H](C)CN([C@@H](C)CO)C(=O)c2cc(NC(=O)Nc3ccc(F)cc3)ccc2O1`, which cytotoxicity call is on record?
**A.** inactive

**Q.** `CC(C)NC(=O)Nc1cccc2c1O[C@H](CN(C)C(=O)Nc1ccc3c(c1)OCO3)[C@H](C)CN([C@H](C)CO)C2=O` was tested. Which cytotoxicity call did it give?
**A.** inactive

**Q.** Which cytotoxicity call does the source give for `COCCN(C)C(=O)c1ccc2nnc([C@H]3CN(S(C)(=O)=O)CCN3C)n2c1` here?
**A.** inactive

**Q.** How did the cytotoxicity call turn out when `C[C@@H]1CN([C@@H](C)CO)C(=O)c2cc(NC(=O)CCC(F)(F)F)ccc2O[C@@H](C)CCCCO[C@@H]1CN(C)Cc1ccc(C(F)(F)F)cc1` was run?
**A.** inactive

**Q.** Which cytotoxicity call does the source give for `C[C@H]1CN([C@@H](C)CO)C(=O)c2cccc(NC(=O)Nc3ccc(C(F)(F)F)cc3)c2O[C@@H]1CN(C)C(=O)Nc1ccc(F)cc1` here?
**A.** inactive

**Q.** With `COc1ccc(S(=O)(=O)Nc2cccc3c2O[C@H](CN(C)C(=O)Nc2c(C)noc2C)[C@@H](C)CN([C@@H](C)CO)C3=O)cc1` as the compound, how does the cytotoxicity call read?
**A.** inactive

**Q.** How did the cytotoxicity call turn out when `C[C@H]1CCCCO[C@H](CN(C)C(=O)Nc2ccc(F)cc2)[C@@H](C)CN([C@@H](C)CO)C(=O)c2cc(NC(=O)c3ccncc3)ccc2O1` was run?
**A.** inactive

**Q.** `C[C@@H]1CCCCO[C@H](CN(C)C(=O)Nc2ccc(C(F)(F)F)cc2)[C@@H](C)CN([C@@H](C)CO)C(=O)c2cc(NS(=O)(=O)c3ccc(F)cc3)ccc2O1` was tested. Which cytotoxicity call did it give?
**A.** inactive
